# RGS12 GoLoco inh – blocks human Gai1 binding to RGS12 GoLoco peptide, red readout; Potency, µM (top dose mostly 61.6 µM), inactives show at the highest dose activity, negative = inhibition, most hits filed as inhibitors; P63096; Gai1:RGS12 GoLoco peptide FP, rhodamine, 10 min; 0.44% of 230,000 active; AID 880; active means well fitted inhibition curve with a large enough effect, not every such curve was filed as active; inactive means no such curve, though single readings can be large or run the other way; further: nearly all actives have a fitted effect of over 30% in size
# Target sequence (P63096 whole entry, looked up): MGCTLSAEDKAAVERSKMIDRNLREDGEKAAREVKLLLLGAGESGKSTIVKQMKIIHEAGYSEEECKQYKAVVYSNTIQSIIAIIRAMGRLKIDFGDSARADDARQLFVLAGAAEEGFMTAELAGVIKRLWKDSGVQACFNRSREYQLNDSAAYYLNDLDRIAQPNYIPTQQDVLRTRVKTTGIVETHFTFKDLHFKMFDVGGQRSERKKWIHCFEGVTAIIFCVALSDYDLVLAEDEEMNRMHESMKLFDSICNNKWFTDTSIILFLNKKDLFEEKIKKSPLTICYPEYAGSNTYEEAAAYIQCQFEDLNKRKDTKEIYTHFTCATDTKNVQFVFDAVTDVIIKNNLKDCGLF
# Tau ThT inhib – tau fibrillization inhibition (ThT binding); P10636; recombinant tau K18 P301L, heparin-induced fibrillization, ThT fluorescence; Potency, µM (top dose mostly 57.4 µM), without a hit: at the top dose activity, negative = inhibition, most hits filed as inhibitors; 2.1% of 270,000 active; AID 1460; further: nearly all actives have a fitted effect of over 55% in size
# Target sequence (P10636 561-689 P618L limits assumed): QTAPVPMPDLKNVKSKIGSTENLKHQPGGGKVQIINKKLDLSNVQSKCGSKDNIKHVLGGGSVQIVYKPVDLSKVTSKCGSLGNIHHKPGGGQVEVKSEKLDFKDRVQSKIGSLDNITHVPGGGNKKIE
#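 K18 P301L tau (15 uM + 0.24 uM Alexa 594-tagged), heparin 20 uM, NaOAc pH 7, 6 h 37 C; ThT 30 uM, 1 h RT, ex 450/em 510 nm.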
# Tau FP inhib – tau fibrillization inhibition (FP); AID 1468; K18 P301L tau heparin fibrillization, Alexa594 FP, 6 h; Potency, µM (doses to about 57.7 µM), for the others: at the highest dose activity, negative = inhibition, hits mostly inhibitors; P10636; 0.39% of 280,000 active; further: nearly all actives have a fitted effect of over 55% in size
#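 Human K18 P301L fragment (15 uM unlabeled plus 0.24 uM Alexa 594-labeled) in 100 mM sodium acetate pH 7 with compound, aggregation induced by 20 uM heparin for 6 hr at 37 C. ThT (30 uM) added for 1 hr, then Alexa 594 FP read.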
# TRb-SRC2 inh – inhibitors of human thyroid hormone receptor beta-SRC2 interaction; AID 1469; P10828; 0.065% of 280,000 active; Potency, µM (series often up to 106 µM), inactives show top-dose activity change, negative = inhibition, hits mostly inhibitors; TRbeta-SRC2 peptide binding, fluorescence polarization; receptor liganded with 1 µM T3;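 further: plate controls were bound peptide for no effect and peptide without receptor for full effect; nearly all actives have a fitted effect of over 50% in size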
#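 Assay buffer: 20 mM Tris-HCl, 100 mM NaCl, 10% glycerol, 1 mM EDTA, 0.01% NP-40, 1 mM DTT, 1 uM T3, 5% DMSO; TRb LBD 0.6 uM, Texas Red SRC2 20 nM; FP after 5 hr.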
# TR SRC2 fluor cs – alters Texas Red total fluorescence, flagging assay interference. Potency, µM (titrated, usually from 106 µM), for inactives: at the top dose fluorescence change, negative = quenching. 0.29% of 280,000 active. TRb/SRC2 Texas Red total fluorescence interference; active means well fitted curve in either direction with a large enough effect; inconclusive means small, poorly fitted or top-dose-only effect
#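 Human TRβ ligand-binding domain (0.6 uM) and Texas Red SRC2 peptide (20 nM) in Tris buffer with 1 uM T3 and 5% DMSO were incubated with pinned compound for 5 hr at ambient temperature. Total fluorescence was computed as S + 2P (555/632 nm).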
# Tau fluor counter – counter-screen for tau fibril formation inhibitors; tau K18 P301L Alexa594 fluorescence, heparin fibrillization; Potency, µM (titrated, usually from 57.7 µM), for inactives: top-dose activity change, negative = decrease; 0.93% of 280,000 active; AID 1463; further: nearly all actives have a fitted effect of over 55% in size
#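 Human tau K18 P301L (15 uM unlabeled, 0.24 uM Alexa 594-labeled) in 100 mM sodium acetate pH 7 with 20 uM heparin, 6 hr at 37 C. ThT 30 uM added, 1 hr ambient; Alexa 594 FP and total fluorescence read at 555/632 nm.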
# An asterisk follows results filed as active; ? = inconclusive; . = no result shown; [ ] = dose if it differs, or a comment. The list is not random: actives were taken first. Their share in the collection is about 3.2%. Unless noted, the call rests on the fitted dose curve; in most records, active means well fitted curve in the direction sought with a large enough effect; inconclusive means small, poorly fitted or top-dose-only effect, or another doubt; inactive means no such curve, though single readings can be large; an effect the other way counts as inactive or inconclusive. Unless noted, on the % scale 0 is the no-effect control and ±100 the full control effect; potency means the concentration at half of the fitted maximal effect.
SMILES,RGS12 GoLoco inh,Tau ThT inhib,Tau FP inhib,TRb-SRC2 inh,TR SRC2 fluor cs,Tau fluor counter
NS(=O)(=O)C(F)(F)C(F)(F)C(F)(F)C(F)(F)C(F)(F)C(F)(F)C(F)(F)C(F)(F)F,.,.,.,5%[201 µM],3%[201 µM],.
CC(C)OC(=O)Nc1cccc(Cl)c1,4%,-8%,8%,-1%[201 µM],3%[201 µM],-1%
C=C(C)C1CCC(C)=CC1c1c(O)cc(O)cc1CCCCC (stereo unspecified),5%,?,8%,-4%,-2%,28µM*[quencher]
FC(F)C(F)(F)OCC(Cn1cncn1)c1ccc(Cl)cc1Cl (stereo unspecified),.,.,.,-2%[201 µM],-1%[201 µM],.
CC(=O)[C@@H]1CC[C@H]2[C@@H]3CC[C@@H]4CC(=O)CC[C@]4(C)[C@H]3CC[C@]12C,4%,-8%,-1%,-1%,-1%,-11%
CCc1c(C)nc(N)nc1N1N=C1SC(C(C)=O)C(C)=O,1%,18µM*,?,7%,-3%,-20%
CN1C(=O)NC(=O)/C(=C/c2ccc([N+](=O)[O-])s2)C1=O,-3%,.,28µM*,-3%,-19%,?
O=C(OCC(=O)c1ccc([N+](=O)[O-])cc1)/C(=C/c1ccc(Cl)cc1)NC(=O)c1ccccc1,-12%,28µM*,?,1%,-3%,-14%
CN1C(=O)C(=Cc2ccc(N3CCOCC3)o2)C(=O)N(C)C1=O,-3%,-6%,2%,9%,3%,-9%
CN1C[C@H](C(=O)N[C@]2(C)O[C@@]3(O)C4CCCN4C(=O)[C@H](Cc4ccccc4)N3C2=O)C[C@@H]2c3cccc4[nH]cc(c34)C[C@H]21 (stereo partly specified),4%,?,4%,0%,-7%,13µM*[quencher]
O=C1NC(=O)C(=Cc2ccc(-c3cc(Cl)ccc3[N+](=O)[O-])o2)C(=O)N1,35%,7.9µM*,-4%,5%,-3%,-26%
CCCCN1C(=O)/C(=C/C=C/c2ccco2)C(=O)NC1=S,228%,16µM*,?,?,18%,-30%
Cn1cccc1/C=C1/C(=O)NC(=S)N(Cc2ccc(F)cc2)C1=O,40%,.,35µM*,-4%,1%,11µM*[quencher]
CN(C)S(=O)(=O)c1ccc(C(=O)NCCSc2c(-c3ccccc3)[nH]c3ccccc23)cc1,.,-5%,-10%,-3%,-2%,4µM*[quencher]
COP(=S)(OC)SCN1C(=O)c2ccccc2C1=O,11%,35µM*,?,3%,-3%,-19%
C=C(C)C(=O)OCC(CC)CCCC (stereo unspecified),.,.,.,0%[201 µM],-6%[201 µM],.
O=c1c(C=NCc2cccs2)c(O)n(C2CCCCC2)c(=O)n1C1CCCCC1,0%,-11%,-1%,-6%,0%,-7%
C=C1C(=O)O[C@@H]2C[C@@H](C)[C@H]3C=CC(=O)[C@]3(O)C[C@@H]12,-1%,16µM*,?,-4%,1%,-4%
Oc1cc(O)c2c(c1)OC(c1cc(O)c(O)c(O)c1)C(O)C2 (stereo unspecified),-26%,25µM*,?,1%,-12%,?
CCCCCCCCCCCCCCC(Br)C(=O)O (stereo unspecified),.,.,.,6%[201 µM],-2%[201 µM],.
Cc1ccc(N2C(=O)NC(=O)/C(=C/c3ccoc3)C2=O)cc1,19%,.,-12%,3%,25%,-14%
CCOP(=S)(NC(C)C)Oc1ccccc1C(=O)OC(C)C (stereo unspecified),.,.,.,-6%[201 µM],-3%[201 µM],.
CC1(C(=O)Nc2ccc(O)c(Cl)c2Cl)CCCCC1,.,.,.,-2%[201 µM],-3%[201 µM],.
COP(=O)(OC)OC(Br)C(Cl)(Cl)Br (stereo unspecified),.,.,.,-4%[201 µM],-10%[201 µM],.

# Screens as filed in PubChem BioAssay.
